Results filed as inconclusive are left out. A call without a number means that no potency is given here. Calls of active or inactive are those of the source. The call rests on the fitted dose curve; in most records, active means well fitted cell-killing curve with a large enough effect in the repeat runs; inconclusive means weak or mixed curves, or effect the other way; inactive means flat fitted curve, though single readings scatter.

Assay [1] can be described thus: cAMP Responsive Elements (CRE) small molecule antagonists, cell-based qHTS assay: qHTS cell viability counter screen (AID 2060913). Further: nearly all actives have a fitted effect of over 40% in size. Put shortly: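 CRE-bla HEK293T cells (2,000/well, 18 h) given compound plus NKH477 0.25 uM final for 3 h at 37C; viability counter-screen by CellTiter-Glo luminescence in same wells after 30 min.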
On the technique in general: Quantitative high-throughput screening tests each substance at several concentrations.

Assay [2] is described as follows: cAMP Responsive Elements (CRE) small molecule agonists, cell-based qHTS assay: qHTS cell viability counter screen (AID 2060914). Further: nearly all actives have a fitted effect of over 50% in size. Put shortly: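 In the same wells as the reporter read, viability of CRE-bla HEK 293T cells was quantified by CellTiter-Glo luminescence after a 3 h compound exposure.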

As to `CC(C)[C@@H]1CC[C@@H](C)C[C@H]1O`, the Potency entry in assay [1] and in assay [2] was “inactive” each time.
Regarding `O=C1OC(=O)c2c(Cl)c(Cl)c(Cl)c(Cl)c21`, the Potency entry in assay [1] and in assay [2] was “inactive” in each case.
Consider `O=c1[nH]ncc2ccccc12`, for which the Potency entry in assay [1] and in assay [2] was “inactive” throughout.
As to `CC(C)Cc1nccs1`, the Potency result in assay [1] and in assay [2] was “inactive” in each case.
As to `O=c1n(CCCN2CCN(c3cccc(Cl)c3)CC2)nc2ccccn12`, the Potency entry in assay [1] and in assay [2] was “inactive” each time.
As to `CCN(CC)CCc1nc(-c2ccccc2)no1`, the Potency entry in assay [1] and in assay [2] was “inactive” throughout.
`Nc1c(Br)cc([N+](=O)[O-])cc1Br`: the Potency result in assay [1] and in assay [2] was “inactive” in each case.
In the case of `NCCCC[C@H](N[C@@H](CCc1ccccc1)C(=O)O)C(=O)N1CCC[C@H]1C(=O)O`, the Potency entry in assay [1] and in assay [2] was “inactive” each time.
With `CC[C@H](NC(=O)c1cc(F)ccc1NS(=O)(=O)c1cccc2cccnc12)c1ccccc1`, the Potency result in assay [1] and in assay [2] was “inactive” each time.
In the case of `O=P(O)(O)O`, the Potency entry in assay [1] and in assay [2] was “inactive” each time.
As for `CCSCC`, the Potency entry in assay [1] and in assay [2] was “inactive” throughout.
As for `C=COCC1CCC(CO)CC1` (centres undefined), the Potency entry in assay [1] and in assay [2] was “inactive” in each case.
With `C#CCN(C)CCCOc1ccc(Cl)cc1Cl`, the Potency result in assay [1] and in assay [2] was “inactive” each time.
Consider `CN1CCC(OC(c2ccccc2)c2ccccc2)CC1`, for which the Potency entry in assay [1] and in assay [2] was “inactive” each time.
Take `O=C1NC2NC(=O)NC2N1` (centres undefined): the Potency entry in assay [1] and in assay [2] was “inactive” each time.
Take `COCCOCCOCCO`: the Potency entry in assay [1] and in assay [2] was “inactive” throughout.
Take `Cc1ccc(C)c(O)c1C`: the Potency result in assay [1] and in assay [2] was “inactive” throughout.
For the molecule `CCC(C)(CCCC(C)C)OC(C)=O` (centres undefined), the Potency result in assay [1] and in assay [2] was “inactive” throughout.
Turning to `N[C@@H](CCC(=O)Nc1ccc([N+](=O)[O-])cc1)C(=O)O`, the Potency result in assay [1] and in assay [2] was “inactive” in each case.
`COc1ccc(C(=O)c2ccc(C)cc2)c(O)c1`: the Potency result in assay [1] and in assay [2] was “inactive” each time.
As to `NCC(=O)CCC(=O)O`, the Potency entry in assay [1] and in assay [2] was “inactive” each time.
`Cc1cncc(C)c1`: the Potency result in assay [1] and in assay [2] was “inactive” each time.
`CC(=O)c1ccc2ccccc2c1`: the Potency result in assay [1] and in assay [2] was “inactive” each time.
For the molecule `NC(=O)N/N=C/c1ccc([N+](=O)[O-])o1`, the Potency result in assay [1] and in assay [2] was “inactive” in each case.
For `C=CC(C)(CCC=C(C)C)OC=O` (centres undefined), the Potency result in assay [1] and in assay [2] was “inactive” in each case.
Turning to `C[C@H]1C[C@H]2[C@@H]3CCC4=CC(=O)C=C[C@]4(C)[C@@]3(Cl)[C@@H](O)C[C@]2(C)[C@@]1(O)C(=O)CO`, the Potency result in assay [1] and in assay [2] was “inactive” each time.
In the case of `CCCCCCCCC(CCCCCC)C(=O)O` (centres undefined), the Potency result in assay [1] and in assay [2] was “inactive” each time.
In the case of `Cc1ccc(Cl)cc1N`, the Potency entry in assay [1] and in assay [2] was “inactive” in each case.
For the molecule `CCOc1ccccc1O`, the Potency result in assay [1] and in assay [2] was “inactive” in each case.
`C[C@H](CCC(=O)O)[C@H]1CC[C@H]2[C@@H]3[C@H](O)C[C@@H]4C[C@H](O)CC[C@]4(C)[C@H]3C[C@H](O)[C@]12C`: the Potency result in assay [1] and in assay [2] was “inactive” throughout.
As for `Nc1nc2ccccc2n1Cc1ccc(F)cc1`, the Potency result in assay [1] and in assay [2] was “inactive” throughout.
Regarding `CC(C)N=C=NC(C)C`, the Potency entry in assay [1] and in assay [2] was “inactive” each time.
For `O=[N+]([O-])c1ccc(CCO)cc1`, the Potency result in assay [1] and in assay [2] was “inactive” throughout.
On to `Nc1cccc(S(=O)(=O)c2cccc(N)c2)c1`, for which the Potency result in assay [1] and in assay [2] was “inactive” each time.
Turning to `CSCC[C@H](NC(=O)[C@H](Cc1c[nH]c2ccccc12)NC(=O)CCNC(=O)OC(C)(C)C)C(=O)N[C@@H](CC(=O)O)C(=O)N[C@@H](Cc1ccccc1)C(N)=O`, the Potency entry in assay [1] and in assay [2] was “inactive” throughout.
With `C[C@@H]1C[C@H]2[C@@H]3CCC4=CC(=O)C=C[C@]4(C)[C@@]3(F)[C@@H](O)C[C@]2(C)[C@@]1(O)C(=O)COC(=O)c1ccncc1`, the Potency result in assay [1] and in assay [2] was “inactive” in each case.
Take `CN1[C@@H]2CC[C@H]1CC(NC(=O)n1c(=O)[nH]c3ccccc31)C2` (some centres undefined): the Potency result in assay [1] and in assay [2] was “inactive” each time.
Take `CC1C2CC(CC2C2CCCC(O)C2)C1(C)C` (centres undefined): the Potency result in assay [1] and in assay [2] was “inactive” in each case.
Take `CN(C)CCCN1c2ccccc2Sc2ccc(C(F)(F)F)cc21`: the Potency entry in assay [1] and in assay [2] was “inactive” in each case.
Regarding `CCOC(=O)C(O)c1ccccc1` (centres undefined), the Potency result in assay [1] and in assay [2] was “inactive” in each case.
In the case of `O=Cc1ccc(Cl)c([N+](=O)[O-])c1`, the Potency result in assay [1] and in assay [2] was “inactive” each time.
For `CCCCCCCCCOC(C)=O`, the Potency entry in assay [1] and in assay [2] was “inactive” in each case.
As to `CC1=C(C)C(=O)C(C(CCCCCC(=O)O)c2ccccc2)=C(C)C1=O` (centres undefined), the Potency result in assay [1] and in assay [2] was “inactive” in each case.
Consider `CC(C)(CO)CO`, for which the Potency result in assay [1] and in assay [2] was “inactive” throughout.
For the molecule `COc1cc(/C=C/C(N)=O)cc(OC)c1OC`, the Potency result in assay [1] and in assay [2] was “inactive” in each case.
Take `O=[N+]([O-])c1cc([N+](=O)[O-])c2ccc(S(=O)(=O)O)cc2c1O`: the Potency result in assay [1] and in assay [2] was “inactive” in each case.
Take `C[C@@H](O)[C@H]1C(=O)N2C(C(=O)O)=C(S[C@@H]3CN[C@H](C(=O)N(C)C)C3)[C@H](C)[C@H]12`: the Potency result in assay [1] and in assay [2] was “inactive” each time.
With `c1ccc(SCCSc2ccccc2)cc1`, the Potency entry in assay [1] and in assay [2] was “inactive” in each case.
With `CCCC(=O)CC`, the Potency result in assay [1] and in assay [2] was “inactive” throughout.
For the molecule `CCCCCCCCCCCCCc1ccccc1`, the Potency entry in assay [1] and in assay [2] was “inactive” throughout.
For `C=CC(=O)O`, the Potency result in assay [1] and in assay [2] was “inactive” each time.
On to `COc1ccc(-n2nc(CCC(=O)N(C)O)cc2-c2ccc(Cl)cc2)cc1`, for which the Potency result in assay [1] and in assay [2] was “inactive” throughout.

The values are drawn from PubChem BioAssay (Tox21).
